# Measurements published in PubChem BioAssay (NCATS).
# Active and inactive are the calls of the source. Calls follow the shape of the dose curve; as a rule, active = well fitted curve in the direction sought with a large enough effect; inactive = no such curve, though single readings can be large or run the other way.
# Assay: qHTS for small molecule inhibitors of Yes1 kinase: Counter Assay (AID 686950);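 also: no kinase present so only ADP-Glo detection of a fixed ADP amount is tested; luminescence from ADP-Glo reporting ADP in a fixed ATP and ADP mixture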
# Details: series mostly up to 76.9 µM
# Summary of the method: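 No kinase present; 0.08 mM ATP + 0.02 mM ADP in 50 mM Tris pH 7.5, 10 mM MgCl2, 150 mM NaCl, 1 mM DTT; 20 min compound preincubation, 60 min RT, ADP-Glo luminescence, normalized to ATP/ADP (max) and ATP-only (min).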
row,Structure (SMILES),outcome
1,CC(=O)NCc1cccc(C#Cc2cncnc2Nc2ccc(OCc3cccc(F)c3)c(Cl)c2)c1,inactive
2,COc1ccccc1Oc1nccc(-c2c(-c3ccc(F)cc3)ncn2C2CCNCC2)n1,inactive
3,O=C(Nc1n[nH]c2cc(-c3ccccc3)ccc12)C1CC1,inactive
4,Cc1ccc2[nH]c(O)c(N=Nc3ccc(S(N)(=O)=O)cc3)c2c1,inactive
5,CCc1nccc2c1nc(-c1nonc1N)n2CC,inactive
6,COc1cc(N2CCN(C(C)C)CC2)ccc1Nc1nc(Nc2ccc(F)cc2C(N)=O)c2cc[nH]c2n1,inactive
7,CC(=Nc1ccc(S(N)(=O)=O)cc1)c1c(O)[nH]c2ccccc12,inactive
8,c1cnn2ncc(-c3ccnc(NCCCN4CCOCC4)n3)c2c1,inactive
9,CNC(=O)c1cccc(C#Cc2cncnc2Nc2ccc(OCc3cccc(F)c3)c(Cl)c2)c1,inactive
10,COc1ccc2cc(-c3c(-c4ccncc4)nc(-c4ccc(S(C)=O)cc4)n3C)ccc2c1 (stereo not drawn),inactive
11,NS(=O)(=O)c1ccc(-c2cc3ccncc3cc2OCc2ccccc2)cc1,inactive
12,CCN1CCC(CC(=O)Nc2n[nH]c3nnc(-c4cccc(F)c4F)cc23)CC1,inactive
13,COc1ccc(C2=C(N3CCc4ccccc43)C(=O)NC2=O)cc1,inactive
14,c1ccc(Nc2ncc(-c3ccccc3)o2)cc1,inactive
15,N#Cc1cccc(Nc2nccc(-c3cnn4ncccc34)n2)c1,inactive
16,CNC(=O)c1cncc(C=Cc2ccccc2C)c1,inactive
17,Cc1cccc(Oc2nccc(-c3c(-c4ccc(F)cc4)ncn3C3CCNCC3)n2)c1C,inactive

row,Structure (SMILES),outcome
1,Fc1ccc(-c2c(-c3ccncc3)nc3n2CCS3)cc1,inactive
2,Cc1ccc(NC(=O)c2ccoc2)cc1-c1ccc(C(=O)NCC2CC2)cc1,inactive
3,Cc1cccc2c(N=Nc3ccc(S(N)(=O)=O)cc3)c(O)[nH]c12,inactive
4,CCOc1ccc2c(-c3ccnc(Nc4cc(OC)cc(C(F)(F)F)c4)n3)cnn2n1,inactive
5,Fc1ccc(Oc2nccc(-c3c(-c4ccc(F)cc4)ncn3C3CCNCC3)n2)cc1,inactive
6,Fc1ccc(-c2ncn(C3CCNCC3)c2-c2ccnc(Oc3cccc(F)c3)n2)cc1,inactive
7,COc1ccc2ncn(-c3cc(OC(C)c4ccccc4C(F)(F)F)c(C(N)=O)s3)c2c1 (stereo not drawn),inactive
8,NS(=O)(=O)c1ccc(N=Nc2c(=O)[nH]c3ccc4[nH]cccc4c23)cc1,inactive
9,O=C1NC(=O)C(c2cccc([N+](=O)[O-])c2)=C1Nc1cc(Cl)c(O)c(Cl)c1,inactive
10,CCCN1CCC=C(c2ccc(Nc3nc(Nc4ccccc4C(N)=O)c4cc[nH]c4n3)c(C)c2)C1,inactive
11,c1cc(-c2cnn3nc(N4CCOCC4)ccc23)nc(NC2CC2)n1,inactive
12,CCN1CCC(C(=O)Nc2n[nH]c3nnc(-c4cccc(F)c4F)cc23)CC1,inactive
13,Cc1nnc(-c2ccc(C)c(-c3ccc(C(=O)Nc4cccc(C#N)c4)cc3)c2)o1,inactive
14,O=C(Nc1ccc(Oc2ccc3nc(NC(=O)c4ccccc4)[nH]c3c2)cc1)Nc1cc(C(F)(F)F)ccc1F,inactive
15,CC(C)(C)c1ccc(Oc2nccc(-c3c(-c4ccc(F)cc4)ncn3C3CCNCC3)n2)cc1,inactive
16,COc1cc(N2CCN(C(C)C)CC2)ccc1Nc1nc(Nc2cccc3ncccc23)c2cc[nH]c2n1,inactive
